CF NFkB block: inhibitors of cystic fibrosis induced NF-kB. AID 588850. hit rate 0.86% among 360,000. KKLEB NF-kB-GFP reporter, PAF-induced, GFP fluorescence overnight. inhibition, % at 5 µM;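 active = at least 50% inhibition at 5 µM, scaled per plate between neutral and stimulator controls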;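 note: PAF is a Pseudomonas aeruginosa culture filtrate used as stimulus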
Peg3 promoter: Peg3 promoter activity inhibition. AID 588405. inhibition, % at 20 µM. HeLa PEG-Prom luciferase reporter, luminescence, overnight. hit rate 1.7% among 360,000;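 active = inhibition of at least 50% at 20 µM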
TWEAK Fn14 block: blocks TWEAK-Fn14 interaction in a reporter cell assay; TWEAK-stimulated Fn14 reporter cells, luciferase luminescence, 8 h; inhibition, % at 10 µM; hit rate 2% among 360,000; in the data active = inhibition above about 50%
HIF-2a block: blocks HIF-2a reporter activity | 786-0 RCC cells HIF-2a reporter, luciferase luminescence, overnight | inhibition, % at 18.8 µM | hit rate 0.72% among 360,000 | AID 624352;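 active = inhibition of the luminescence signal of 40% or more relative to plate controls, in a single-dose primary screen at 18.75 µM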
KKLEB tox: CF airway cell cytotoxicity counter-screen | hit rate 0.36% among 360,000 | KKLEB CF airway cells viability, ATPlite luminescence, overnight; hits give low values; cells stimulated with P. aeruginosa culture filtrate | activity change (cytotoxicity), % at 5 µM;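 active = corrected activity change at or below -50% at 5 µM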
TROY signal inh: inhibitors of TROY-dependent NF-kB signaling. Q293 LMP1-TROYcd NF-kB luciferase reporter, 4 h. inhibition, % at 10 µM. hit rate 0.98% among 360,000;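 active = compounds whose plate-normalised and pattern-corrected inhibition of the luciferase reporter signal at the single screening dose is 50% or more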
Each line names hits and unclear results; the compound was inactive in the other large screens. This is a sample that favours compounds with a hit; in the whole collection about 4% have one here.

CCCC#Cc1ccc2c(c1)O[C@@H](CN(C)Cc1ccc3c(c1)OCO3)[C@H](C)CN([C@@H](C)CO)S2(=O)=O	Peg3 promoter 63
O=C(Nc1cc(Sc2nc3ccccc3s2)cc([N+](=O)[O-])c1)c1ccccc1F	none
Cc1ccc(-c2cnc3ccccc3n2)cc1C	TWEAK Fn14 block 72.8
Cc1cc(F)ccc1S(=O)(=O)N(C(=O)c1ccncc1)c1ccc(OC(=O)c2ccncc2)cc1	TWEAK Fn14 block 56, TROY signal inh 62
Cc1ccccc1NC(=S)NNc1ncc(C(F)(F)F)cc1Cl	none
N#CCCN(Cc1cccs1)C(=O)Nc1ccccc1	none
CCCCCCn1cc(CN2CC(N3CCN(CCO)CC3)CS2(=O)=O)nn1 (stereo not given)	TWEAK Fn14 block 108 (no result: CF NFkB block, Peg3 promoter, KKLEB tox)
CC(C)(C)OC(=O)NCCCCCNC(=O)c1[nH]cnc1C(=O)N[C@@H](Cc1ccccc1)C(=O)OCc1ccccc1	Peg3 promoter 59
CCN(C(C)=O)c1cnc(C=NNC(N)=S)c2ccccc12	Peg3 promoter 53.6
COc1cc(SC#N)ccc1N=Cc1c(C)[nH]n(-c2ccc(Cl)cc2)c1=O	Peg3 promoter 56
CCN(CC)CCNC(CC(=O)Nc1ccc(Cl)cc1Cl)C(=O)O (stereo not given)	none
C[C@]12CCC(=O)C=C1CC[C@@H]1[C@@H]2[C@@H](O)C[C@@]2(C)[C@H]1CC[C@]2(O)C(=O)CO	CF NFkB block 73
CC(C)C(=O)N(Cc1cc(=O)[nH]c2ccccc12)c1ccccc1	none
O=C(Nc1ccc(-c2nc3ccccc3[nH]2)cc1)C1CCCO1 (stereo not given)	TWEAK Fn14 block 73.2
O=C(COC(=O)C1CCC1)NCc1ccccc1	none
NC(Cc1ccc(C(F)(F)F)cc1)c1csc(NC(=O)Nc2ccccc2Cl)n1 (stereo not given)	Peg3 promoter 89
Cc1cnc(NC(=O)COc2ccccc2Cl)s1	TWEAK Fn14 block 96, TROY signal inh 59
Cc1ccc(NC(=O)c2cc(C)n(-c3ccccc3)c2C)cc1	TWEAK Fn14 block 97, HIF-2a block 54, KKLEB tox -73, TROY signal inh 89
Cc1cccc(C(=O)Nc2cc(NC(=O)c3cccs3)ccc2C)c1	none
Cc1noc(C)c1S(=O)(=O)N(CC(=O)N1CCCCCC1)c1ccc(C(C)C)cc1	none
COCc1cc([C@@H]2C[C@H]3CN(c4ccccc4)C(=O)[C@]34CCCN24)ccc1OC	Peg3 promoter 54
C[C@H](NC(=O)c1ncn2c1c(=O)[nH]c1ccc(Br)cc12)c1ccccc1	Peg3 promoter 100
Nc1ccc2c(c1)C(=NO)c1cc([N+](=O)[O-])ccc1-2	none
CC(C)c1ccc(-c2noc(C3CCCN(C(=O)c4ccc(F)cc4F)C3)n2)cc1 (stereo not given)	TWEAK Fn14 block 52
COCCNC(=S)N1CCN(S(C)(=O)=O)CC1	none
Cc1cc(C)c(CSc2ncc(-c3ccc([N+](=O)[O-])cc3)[nH]2)c(C)c1	TROY signal inh 56.5
CC(C)N1CCc2c(sc(NC(=O)c3ccc4ccccc4c3)c2C(N)=O)C1	none
COc1cccc(-c2sc3ccccc3c2-c2ccc(OCCN3CCCCC3)cc2)c1	Peg3 promoter 84
C=CCNc1nc(Nc2ccc([N+](=O)[O-])cc2)nc(N2CCCC2)n1	Peg3 promoter 56.0
COc1ccc(-n2ncc3c(NCCCN4CCOCC4)ncnc32)cc1	TWEAK Fn14 block 74, TROY signal inh 59
COc1ccccc1CNc1nc(NCc2ccccc2F)c2sccc2n1	TWEAK Fn14 block 90, TROY signal inh 58
CCOC(=O)c1[nH]c2c(OCC)nc(OCC)nc2c1Br	none
C#CCOCCOCCOCCNc1nc(N2CCN(C(=O)CCCCCCCCCCNC(=O)[C@@H](CCC(=O)O)n3cc(CCCCCN)nn3)CC2)nc(N2CCN(C(=O)CCCCCCCCCCNC(=O)[C@H](CCCCN)n3cc(C[C@@H](C)CC)nn3)CC2)n1	none
O=c1ccc(N=Nc2ccccc2)ccc1O	none
CC(C)(C)c1ccccc1NC(=O)Nc1nc(C(N)c2ccccc2Cl)cs1 (stereo not given)	none
Cc1ccc2c(C(=O)CN3CCSCC3)c(C)[nH]c2c1	none
CCOC(=O)Cc1csc(NC(=O)c2cc3c(s2)CCCC3)n1	none
CNc1ccc(Br)cc(C(=O)/C=C/c2ccc(Cl)cc2Cl)c1=O	Peg3 promoter 62
Fc1ccc(-c2nnc(CN3CCC(c4nc5ccccc5s4)CC3)o2)cc1	TWEAK Fn14 block 52.6
COc1cccc(NC(=O)C2CCCN2C(=O)Nc2cccc(F)c2)c1 (stereo not given)	Peg3 promoter 67
COCCN1Cc2cccc(C(=O)Nc3ccc4c(c3)OCCO4)c2C1=O	TWEAK Fn14 block 74, TROY signal inh 56
O=C1c2c(Br)c(Br)c(Br)c(Br)c2C(=O)N1c1ccccn1	Peg3 promoter 52
Cc1ccc(SC(=O)c2c(C)noc2-c2cc(C)on2)cc1	none
CC(C)C(N)c1csc(NC(=O)Nc2cccc(Cl)c2)n1 (stereo not given)	none
O=C(Nc1nc(-c2ccc3c(c2)OCCO3)cs1)c1ccco1	none
C/C(=N\NC(=O)c1ccc(CSc2nncn2C)cc1)c1ccc2ccccc2c1	none
COc1ccc(NC(=O)CSc2nc3ccc(Nc4nc(N5CCOCC5)nc(N5CCOCC5)n4)cc3s2)cc1	CF NFkB block 56.2, KKLEB tox -50.4
Cc1ccc(-c2nc3cnccn3c2Nc2c(C)cccc2C)o1	Peg3 promoter 101.7
CCc1ccc(-c2cc(C)no2)cc1S(=O)(=O)N1CCN(c2ccccn2)CC1	TROY signal inh 50
COc1ccc(CC(=O)N/N=C/c2cc(Br)cs2)cc1OC	TWEAK Fn14 block 67
CN1C(=O)/C(=N\OC(=O)c2cccc3ccccc23)c2ccccc21	Peg3 promoter 74
Nc1nc2ccccc2n1/N=C/c1ccc(-c2ccccc2)o1	TWEAK Fn14 block 53
O=C(Cn1c(NCCO)nc2ccccc21)NCC1CCCO1 (stereo not given)	none
C/C(=N/OC(=O)c1ccc(C)cc1)c1cccs1	TROY signal inh 62
CCC(=O)OCOc1ccc(/C=C2/CCC(CN(C)C)C2=O)cc1 (stereo not given)	Peg3 promoter 100, HIF-2a block 93
COC(=O)c1ccc(N(CC(=O)NCC2CCCO2)C(=O)CCC(=O)Nc2cc(C)on2)cc1 (stereo not given)	none
Cc1c(/C(O)=C2\C(=O)C(=O)N(CCN(C)C)C2c2ccco2)cnn1-c1ccccc1 (stereo not given)	none
COc1ccc(Cl)cc1N1CCN(CCNC(=O)Nc2ccccc2C)CC1	Peg3 promoter 51
CSc1cccc2sc(NC(=O)C3=COCCO3)nc12	none
O=C(NC(=S)Nc1cc(-c2nc3ccccc3[nH]2)ccc1Cl)c1ccc2c(c1)OCO2	Peg3 promoter 100, TWEAK Fn14 block 87, TROY signal inh 53
COc1cc(NC(=S)Nc2ccc3c(c2)OCCO3)cc(OC)c1OC	TROY signal inh 57
C[N+](C)(C)C(Cc1ccccc1)C(=O)[O-] (stereo not given)	none
O=C(CN(Cc1ccccc1F)C(=O)c1csnn1)NC1CCCCC1	HIF-2a block 56.6
Cn1cnc([N+](=O)[O-])c1S(=O)(=O)Nc1ccccc1	none
Cc1ccsc1/C=N/Nc1ncc(Cl)cc1Cl	none
CC(=O)c1ccc(NC(=O)C(C)O/N=C(\N)c2ccccc2)cc1 (stereo not given)	none
CCCCCCSc1cccc(-c2nc3ccc(C)cn3c2NCc2ccccc2)c1	none
Cc1ccccc1C(=O)NC1CCN(CC(=O)NCc2cccs2)CC1	none

Bioassay records deposited in PubChem BioAssay by Sanford-Burnham Center for Chemical Genomics.
